Test results from PubChem BioAssay (NCATS).
Several values for one entry are separate records, joined by “and”; a condition that tells them apart may be missing. Equal values may be shown once. Records with an inconclusive call do not appear. A call without a number means that no potency is given here. Some compounds were tested as several samples or in several runs, with calls that do not always agree. Activity calls are given as the source filed them. The call rests on the fitted dose curve; in most records, active means well fitted curve in the direction sought with a large enough effect; inconclusive means small, poorly fitted or top-dose-only effect, or another doubt; inactive means no such curve, though single readings can be large; an effect the other way counts as inactive or inconclusive.

What was measured:
[1] = target: Luciferin 4-monooxygenase (Photinus pyralis) (UniProt P08659); assay: Biochemical firefly luciferase enzyme assay for NPC (AID 624030);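 further: purified P. pyralis luciferase at 10 nM with luciferin and ATP substrate; series mostly up to about 59 µM; nearly all actives have a fitted effect of over 70% in size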
Luciferin 4-monooxygenase (Photinus pyralis), sequence (P08659 whole entry, looked up): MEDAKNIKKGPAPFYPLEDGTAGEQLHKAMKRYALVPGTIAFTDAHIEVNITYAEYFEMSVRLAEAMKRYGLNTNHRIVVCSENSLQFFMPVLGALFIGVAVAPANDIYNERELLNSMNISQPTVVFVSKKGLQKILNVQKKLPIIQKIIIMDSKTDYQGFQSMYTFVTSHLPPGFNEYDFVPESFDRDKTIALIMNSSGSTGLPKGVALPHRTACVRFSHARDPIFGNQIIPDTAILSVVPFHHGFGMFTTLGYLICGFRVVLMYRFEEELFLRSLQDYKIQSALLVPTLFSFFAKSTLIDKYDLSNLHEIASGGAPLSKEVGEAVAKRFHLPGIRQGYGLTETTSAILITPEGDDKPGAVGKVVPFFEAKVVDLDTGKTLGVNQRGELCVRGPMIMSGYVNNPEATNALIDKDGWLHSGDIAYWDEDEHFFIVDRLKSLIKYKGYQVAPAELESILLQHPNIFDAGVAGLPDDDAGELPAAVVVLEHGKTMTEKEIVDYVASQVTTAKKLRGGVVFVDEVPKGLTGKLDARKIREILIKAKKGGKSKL
Procedure, shortened: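 Counter-screen for direct inhibition of the luciferase enzyme by approved-drug library compounds, run at 10 nM enzyme in 50 mM Tris acetate (final). Luminescence was read within 5 min of enzyme-buffer addition and normalized to PTC124 versus DMSO (0%).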

[2] = target: Voltage-gated inwardly rectifying potassium channel KCNH2 (Homo sapiens) (UniProt Q12809); assay: qHTS Assay for Small Molecule Inhibitors of the Human hERG Channel Activity (AID 588834);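 further: lower thallium flux fluorescence means stronger hERG block; nearly all actives have a fitted effect of over 50% in size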; further: potency means the concentration at half of the fitted maximal effect
Voltage-gated inwardly rectifying potassium channel KCNH2 (Homo sapiens), sequence (Q12809 whole entry, looked up): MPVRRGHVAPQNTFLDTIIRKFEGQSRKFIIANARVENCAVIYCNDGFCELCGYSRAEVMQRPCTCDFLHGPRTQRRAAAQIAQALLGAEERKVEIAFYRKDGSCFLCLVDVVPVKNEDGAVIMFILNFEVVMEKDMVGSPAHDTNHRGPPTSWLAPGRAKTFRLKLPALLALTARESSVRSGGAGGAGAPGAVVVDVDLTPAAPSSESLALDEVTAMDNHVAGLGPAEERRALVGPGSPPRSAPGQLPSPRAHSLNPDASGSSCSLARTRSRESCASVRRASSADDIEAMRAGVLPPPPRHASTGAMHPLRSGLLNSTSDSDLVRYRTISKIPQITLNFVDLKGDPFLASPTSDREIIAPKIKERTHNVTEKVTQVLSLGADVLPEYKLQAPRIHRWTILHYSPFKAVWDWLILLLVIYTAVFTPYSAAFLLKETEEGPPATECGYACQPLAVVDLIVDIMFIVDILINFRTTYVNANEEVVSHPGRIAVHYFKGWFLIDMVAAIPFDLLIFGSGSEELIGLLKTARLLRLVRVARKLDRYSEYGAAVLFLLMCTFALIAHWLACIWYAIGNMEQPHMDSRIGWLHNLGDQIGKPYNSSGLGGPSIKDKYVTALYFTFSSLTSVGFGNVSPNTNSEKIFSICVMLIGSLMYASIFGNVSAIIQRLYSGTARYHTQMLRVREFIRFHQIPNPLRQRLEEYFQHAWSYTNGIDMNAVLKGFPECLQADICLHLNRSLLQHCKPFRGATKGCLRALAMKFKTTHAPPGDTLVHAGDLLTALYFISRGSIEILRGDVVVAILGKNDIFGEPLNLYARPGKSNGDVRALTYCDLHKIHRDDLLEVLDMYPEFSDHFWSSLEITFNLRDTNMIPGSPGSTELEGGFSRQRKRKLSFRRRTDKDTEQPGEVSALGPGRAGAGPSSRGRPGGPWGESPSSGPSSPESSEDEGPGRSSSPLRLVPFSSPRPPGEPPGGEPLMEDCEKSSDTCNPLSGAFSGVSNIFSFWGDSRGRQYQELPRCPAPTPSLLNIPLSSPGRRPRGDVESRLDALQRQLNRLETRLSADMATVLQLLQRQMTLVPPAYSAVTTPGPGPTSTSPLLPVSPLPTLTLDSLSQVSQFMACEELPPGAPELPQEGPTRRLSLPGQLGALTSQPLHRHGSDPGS
Procedure, shortened: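 Homogeneous FluxOR thallium flux assay using hERG-expressing U2OS cells (BacMam). Compound treatment about 10 minutes preceded stimulation; reduced fluorescence taken as channel block.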

[3] = S16 Schwann cell viability assay (CellTiter-Glo assay) (AID 624031);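 further: native untransfected S16 rat Schwann cells; cellular ATP luminescence as a viability measure; series mostly up to about 58 µM; nearly all actives have a fitted effect of over 70% in size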
Procedure, shortened: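 Rat S16 Schwann cells without reporter constructs received compound or DMSO for 24 h at 37 °C under 5% CO2. Cellular ATP was then quantified by CellTiter-Glo luminescence, with vehicle wells defined as 0% activity and cell-free wells as reference.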

Compound | Potency [1] | Potency [2] | Potency [3]
CN(C)CCC=C1c2ccccc2C=Cc2ccccc21 | inactive | – | –
O=C(C1CCCCC1)N1CC(=O)N2CCc3ccccc3C2C1 (stereo unspecified) | – | inactive | –
NC(=O)OCC(COC(N)=O)c1ccccc1 | inactive | inactive | inactive
NCCc1cnc[nH]1 | inactive | inactive | inactive
CC(CCc1ccc(O)cc1)NCCc1ccc(O)c(O)c1 (stereo unspecified) | inactive | inactive and 3.55 µM (active) | inactive
NCCCCCC(=O)O | inactive | inactive | inactive
OCCN1CCN(CCCN2c3ccccc3Sc3ccc(C(F)(F)F)cc32)CC1 | inactive | – | –
O=c1c(O)c(-c2ccc(O)c(O)c2)oc2cc(O)cc(O)c12 | – | inactive | inactive
CC(C)(C)C(=O)Oc1ccc(S(=O)(=O)Nc2ccccc2C(=O)NCC(=O)O)cc1 | inactive | inactive | –
CC[N+](CC)(CC)CCOc1cccc(OCC[N+](CC)(CC)CC)c1OCC[N+](CC)(CC)CC | inactive | inactive | inactive
CC[C@@]1(O)C(=O)OCc2c1cc1n(c2=O)Cc2cc3c(CN(C)C)c(O)ccc3nc2-1 | inactive | – | –
CN1CCN(CCCN2c3ccccc3Sc3ccc(Cl)cc32)CC1 | inactive | – | –
CN1CCC(=C2c3ccccc3CC(=O)c3sccc32)CC1 | inactive | – | –
CS(=O)(=O)CCNCc1ccc(-c2ccc3ncnc(Nc4ccc(OCc5cccc(F)c5)c(Cl)c4)c3c2)o1 | inactive | inactive | inactive
CCOC(=O)Nc1ccc(NCc2ccc(F)cc2)nc1N | inactive | 14.1 µM (active) | inactive
COc1ccccc1OCCNCC(O)COc1cccc2[nH]c3ccccc3c12 (stereo unspecified) | inactive | – | –
CCOC(=O)c1ncn2c1CN(C)C(=O)c1cc(F)ccc1-2 | inactive | inactive | inactive
CN(C)C(=O)C(CCN1CCC(O)(c2ccc(Cl)cc2)CC1)(c1ccccc1)c1ccccc1 | inactive | – | –
COc1nc(C)nc(Cl)c1NC1=NCCN1 | inactive | inactive | inactive
CC1(C)O[C@H]2CC(=O)OC[C@]23[C@H]2CC[C@@]4(C)[C@H](c5ccoc5)OC(=O)[C@H]5O[C@]54[C@]2(C)C(=O)C[C@@H]13 | – | inactive | –
CCCNCC(O)COc1ccccc1C(=O)CCc1ccccc1 (stereo unspecified) | inactive | – | –
Nc1nc2c(ncn2COC(CO)CO)c(=O)[nH]1 | inactive | inactive | inactive
CN(C)c1nc(N(C)C)nc(N(C)C)n1 | inactive | inactive | inactive
COc1ccccc1OCC(O)CN1CCN(CC(=O)Nc2c(C)cccc2C)CC1 (stereo unspecified) | inactive | inactive | inactive
